In the library only some 4.3% were active in any assay of this set; here they are far more common.
NALP1 yeast inh: inhibitors of NALP1 inflammasome in yeast | S. cerevisiae NALP1/ASC/caspase-1 growth, X-gal OD620, 72 h | inhibition, % at 10 µM | 0.61% of 280,000 active | AID 2071; in the data active = inhibition mostly above about 24%, no sharp cut-off; inactive = mostly below about 32%
NR3A LBD binder: modulators (binders) of human NR3A ligand-binding domain; NR3A LBD differential scanning fluorimetry, Tm shift; 0% = protein alone, 100% = glycine-bound protein; Tm shift relative to glycine control, % at 25 µM; 2.5% of 340,000 active;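 active = melting temperature shift of at least 10% of the positive control shift, at one fixed dose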
dFosB act: enhances mouse delta FosB homodimer DNA binding | P13346 | purified delta FosB, TAMRA-CDK5 oligo fluorescence polarization; percent of positive-control signal above neutral wells | activation, % at 25 µM | 0.99% of 340,000 active | AID 493131;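 active = mean activation above about 17%, with every replicate also reaching it, limit read from the data, passing the limit was not always enough; inconclusive = only one of the two conditions met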
Target sequence (P13346 whole entry, looked up): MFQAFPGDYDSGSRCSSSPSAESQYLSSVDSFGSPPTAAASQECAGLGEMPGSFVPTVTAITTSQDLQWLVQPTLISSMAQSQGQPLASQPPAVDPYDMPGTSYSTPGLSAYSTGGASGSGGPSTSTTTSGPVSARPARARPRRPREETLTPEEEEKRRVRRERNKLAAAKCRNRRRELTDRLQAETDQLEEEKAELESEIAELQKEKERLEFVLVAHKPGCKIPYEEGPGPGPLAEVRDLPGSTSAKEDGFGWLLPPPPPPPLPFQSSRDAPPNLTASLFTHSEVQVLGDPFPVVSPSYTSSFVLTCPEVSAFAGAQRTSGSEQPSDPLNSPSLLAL
UBC13 polyUb: blocks human UBC13 polyubiquitin chain formation. P61088. TR-FRET. inhibition, % at 20 µM. 0.47% of 330,000 active; in the data active = inhibition above about 45%, passing the limit was not always enough; inconclusive = no clear call, values can overlap the other calls
Target sequence (P61088 whole entry, looked up): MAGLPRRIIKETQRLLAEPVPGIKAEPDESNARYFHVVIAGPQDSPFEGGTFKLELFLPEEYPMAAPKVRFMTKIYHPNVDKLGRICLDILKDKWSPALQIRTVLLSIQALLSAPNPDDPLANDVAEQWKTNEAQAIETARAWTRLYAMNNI
CR mimetic SO: caloric restriction mimetics inhibiting age-related superoxide in yeast. S. cerevisiae aged cells, superoxide DHE fluorescence; hits give low values. superoxide response (% of plate mean), % at 10 µM. 0.18% of 330,000 active. AID 2690;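 active = superoxide response under a set limit, about three screen SD below normal, cut at about 65% in these data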;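 note: yeast aged for seven days with compound at 30 °C before DHE staining; 100% = average MFI of all compound-treated wells on the plate with controls excluded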
* = called active by the depositor; ? = inconclusive; nt = not tested or not shown.

SMILES	NALP1 yeast inh	NR3A LBD binder	dFosB act	UBC13 polyUb	CR mimetic SO
O=C(CNc1ccccc1)N/N=C/c1c(O)ccc2ccccc12	-9.2	20.2*	-2.1	0.1	109.1
COc1ccc(OCc2nc3ccc(S(=O)(=O)Nc4ccccc4Cl)cc3[nH]2)cc1	20.2	-5.2	0.2	-4.0	96.9
COc1ccc(OC)c(S(=O)(=O)N2CCC(NC(=O)c3ccccc3)CC2)c1	3.4	2.7	-0.9	1.4	97.0
CSc1nc(N)nc2c1ncn2CC(=O)NCc1ccccc1	nt	-0.1	7.2	-2.2	101.8
O=S(=O)(N/N=C/c1ccccc1OCc1ccc(Cl)cc1)c1ccccc1	30.8	13.2*	-9.5	-5.6	110.6
O=C(c1ccncc1)N1CCN(S(=O)(=O)c2cccc(Cl)c2)CC1	nt	-0.5	2.1	0.1	91.4
CCOc1ccc(N=C2SC(C(=O)Nc3ccccc3C#N)C(N)=C2C(=O)Nc2ccc(Cl)cc2)cc1 (stereo unspecified)	1.2	26.7*	-5.1	3.2	107.9
O=C(/C=C/c1ccc(F)cc1)Nc1ccc(S(=O)(=O)N2CCOCC2)cc1	1.2	22.5*	-16.4	-3.3	114.2
CCOC(=O)c1nn(-c2ccccc2C)c2nc(Nc3ccccc3)cc(=O)n12	6.3	13.4*	0.9	11.9	92.6
CCOc1cc(C2/C(=C(\O)c3cc(C)ccc3C)C(=O)C(=O)N2CCN(C)C)ccc1O (stereo unspecified)	40.3*	-0.8	-5.5	-10.2	116.1
S=C(NCCc1ccccc1)NCCc1ccccc1	32.3	26.0*	2.2	-6.2	111.6
CC(=O)c1ccc(N(CC(=O)NC2CCCCC2)C(=O)CNC(=O)c2ccco2)cc1	-16.2	0.9	-10.7	0.1	94.1
CCN(CC)c1ccc(C=N/C(C#N)=C(\N)C#N)cc1	-6.3	26.9*	4.6	-26.9	91.2
Nc1cccc(C(=O)OCC(=O)Nc2cccc3c2C(=O)c2ccccc2C3=O)c1	44.1	33.3*	-5.4	-22.0	114.2
COc1cccc(-c2ncc3ccccc3c2COC(=O)CCC(=O)O)c1	nt	1.1	-4.3	2.1	102.8
CC(CNc1nc2ccc(Cl)cc2n2cnnc12)c1ccccc1 (stereo unspecified)	19.9	1.8	-4.7	-4.5	79.9
Cc1cc(C(C#N)c2ccccc2F)n2ncnc2n1 (stereo unspecified)	9.0	14.6*	-9.1	-10.7	109.9
CCc1cc(-c2[nH]ncc2-c2ccc3c(c2)OCO3)c(O)cc1O	-3.9	23.9*	-3.9	23.1	110.9
O=C(NCC(c1cccnc1)N1CCN(c2ccccc2F)CC1)OCc1ccccc1 (stereo unspecified)	10.9	11.7*	-2.4	-3.8	104.4
COC(=O)/C(C#N)=C1/C=Cc2ccccc2N1C	15.5	-1.2	1.1	1.7	95.8
O=C(CSCc1c(Cl)cccc1Cl)Nc1ccccc1-c1ccccc1	33.6	15.0*	-5.6	nt	103.8
CC(=O)Nc1cccc(OCCCNC(=O)c2cccc3ccccc23)c1	14.9	-1.5	-5.7	-0.5	106.3
O=S(=O)(c1cccc(Cl)c1)N1CCC(c2nc3ccccc3[nH]2)CC1	9.0	27.2*	-5.1	6.9	81.0
CCOC(=O)N/N=C/c1c[nH]c2ccccc12	-6.2	-0.8	1.2	-4.1	92.5
CCOc1ccc(NC(=O)c2cc3cc4ccc(OC)cc4nc3o2)cc1	-11.2	13.1*	-2.7	4.1	94.1
SMILES	NALP1 yeast inh	NR3A LBD binder	dFosB act	UBC13 polyUb	CR mimetic SO
O=C(CN1CCOCC1)N/N=C/c1c(O)ccc2ccccc12	4.2	1.4	-4.4	-2.7	104.7
O=C1CN(C(=O)NCC(=O)N2CCCC2)c2ccccc2N1	-43.2	1.7	8.4	-1.5	79.2
NC(=O)CC(NC(=O)c1ccccc1)c1ccc(NCCc2ccc(F)cc2)c([N+](=O)[O-])c1 (stereo unspecified)	nt	-4.4	-3.7	-51.0	105.1
COc1cc(NS(=O)(=O)c2ccc(NC(=O)c3ccc(F)cc3)cc2)ncn1	2.6	12.6*	4.0	-5.2	93.3
NC(=S)n1[nH]c(-c2ccc([N+](=O)[O-])cc2)c(N=Nc2cccc(Cl)c2)c1=O	-17.2	24.6*	-16.1	-44.8	nt
CCOC(=O)c1cnn(CCOC(=O)c2ccc(OC)cc2)c1NC(=O)c1ccc(OC)cc1	12.7	16.4*	1.4	-10.7	98.3
O=C(N[C@H]1C/C=C\C[C@H](CC(=O)N(CCO)Cc2ccccc2)C(=O)N[C@H](Cc2c[nH]c3ccccc23)COC1=O)OCC1c2ccccc2-c2ccccc21	nt	0.1	4.9	-7.3	85.3
O=C(N/N=C/c1ccc([N+](=O)[O-])o1)c1cc2ccccc2o1	nt	10.4*	0.5	1.4	97.4
CCCCn1c(N)c(N(CC(C)C)C(=O)C2CCN(S(=O)(=O)c3ccc(C)cc3)CC2)c(=O)[nH]c1=O	nt	-2.3	56.0*	-7.9	92.6
Cc1cc(C)nc(N/N=C/c2ccccc2OCc2ccc([N+](=O)[O-])cc2)n1	34.2	-11.2	-6.1	9.2	110.6
COc1ccccc1Nc1nnc(SCC(=O)Nc2nc(-c3ccc(F)cc3)cs2)s1	0.6	5.3	0.5	-13.8	105.5
COc1ccc(Nc2cc(C)c3cc([N+](=O)[O-])ccc3n2)cc1	29.2	27.9*	-7.9	-43.8	109.4
Cc1cccc(C)c1NC(=O)CN(C)C(=O)c1ccc2c(=O)n3c(nc2c1)CCC3	nt	0.4	-12.3	-5.9	65.4*
Clc1ccccc1OCCn1cnc2ccccc21	30.0*	-0.5	-5.3	-1.7	100.7
COC(=O)C(Cc1ccc(O)cc1)NC(=O)C(CC(=O)OC(C)(C)C)NC(=O)OC(C)(C)C (stereo unspecified)	-9.3	-1.8	-1.9	2.4	81.9
Cc1ccc(NC2=Nc3ccccc3N3C2=Nc2c(c(C)nn2-c2ccccc2)C3c2ccc(O)c(O)c2)cc1 (stereo unspecified)	-6.9	14.9*	-3.1	nt	nt
Cc1ccc(N2CCN(c3ccc(C)cc3)C2c2cccnc2)cc1	39.8*	0.9	-6.3	5.5	94.9
Cc1ccccc1-n1ccnc1SCC(=O)Nc1cccc(S(=O)(=O)NC2=NCCC2)c1	nt	-1.0	-6.3	8.7	76.1
COc1ccc(-c2cc(C(=O)OCC(=O)Nc3ccc4c(c3)OCO4)c3ccccc3n2)cc1	12.1	15.0*	-8.9	-5.6	93.1
O=C(COC(=O)Cc1ccccc1F)Nc1ccc2[nH]c(=O)[nH]c2c1	nt	-1.3	-4.4	3.4	105.7
CN(CC(=O)Nc1cccc(F)c1)C(=O)CCc1nc2sc3c(c2c(=O)[nH]1)CCCC3	nt	-6.1	-1.4	0.1	100.1
COc1cccc(NC(=O)CCC2CCN(Cc3nccs3)CC2)c1	4.2	0.3	-7.6	3.4	92.9
CCc1ccc(CN(C)CC(=O)Nc2ccccc2[N+](=O)[O-])cc1	31.9	19.1*	1.1	?	132.9
Cc1ccc(NS(=O)(=O)c2ccc(OCC(=O)Nc3cccc([N+](=O)[O-])c3)c(C)c2)cc1	-12.0	25.6*	-2.5	12.9	99.5
CC(=O)CSc1ccc(-c2nc3ccccc3[nH]2)cn1	11.9	-13.3	-13.5	-14.3	98.0
COCCN=C1Sc2nc3cc(C)c(C)cc3cc2CN1Cc1cccs1	nt	-4.6	-9.7	7.8	69.9
Cc1ccc(NC2CCCN(C(=O)c3ccc(-n4ccnc4)cc3)C2)cc1C (stereo unspecified)	5.8	0.2	-14.5	0.5	101.4
